Results filed as inconclusive are left out. Calls of active or inactive are those of the source. Calls come from the whole dose curve; as a rule, active = well fitted inhibition curve with a large enough effect; inconclusive = small, poorly fitted or top-dose-only effect; inactive = flat fitted curve, though single readings scatter.
Tests used:
Experiment in all cases: qHTS profiling for inhibitors of Plasmodium falciparum proliferation (AID 504749); note: nearly all actives have a fitted effect of over 60% in size
Details in all cases: P. falciparum in erythrocytes, SYBR Green DNA, 72 h; series mostly up to 28.7 µM
3D7 = tested on: 3D7
In short: (§1)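 Each compound contacts P. falciparum-infected red blood cells for 72 h at 37 C; lysis buffer (Tris, EDTA, saponin, Triton X, SYBR Green I) is added and fluorescence measured next morning; values normalized to controls.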

7G8 = tested on: 7G8
In short: as §1

CP185 = tested on: CP185
In short: as §1

CP192 = tested on: CP192
In short: as §1

CP194 = tested on: CP194
In short: as §1

CP201 = tested on: CP201
In short: as §1

CP237 = tested on: CP237
In short: as §1

CP238 = tested on: CP238
In short: as §1

CP247 = tested on: CP247
In short: as §1

CP265 = tested on: CP265
In short: as §1

CP268 = tested on: CP268
In short: as §1

CP305 = tested on: CP305
In short: as §1

CP335 = tested on: CP335
In short: as §1

DIV30 = tested on: DIV30
In short: as §1

Dd2 = tested on: Dd2
In short: as §1

GB4 = tested on: GB4
In short: as §1

HB3 = tested on: HB3
In short: as §1

P94_40 = tested on: P94_40
In short: as §1

PC49 = tested on: PC49
In short: as §1

TAB109 = tested on: TAB109
In short: as §1

Measured: Potency

Oc1ccc(/C=C\c2cc(O)cc(O)c2)cc1
inactive: all assays above

Source: PubChem BioAssay (NCATS)
